Screens: PubChem BioAssay, Broad Institute
Hits are enriched below; roughly 2.9% of the tested compounds scored in any of these assays.
N-glyco inh: N-linked glycosylation inhibition; AID 588692; reporter increase, % at 12.5 µM; 360,000 tested, 0.23% active; D54 ERlucT glycosylation luciferase reporter, 24 h; percent of 100 nM tunicamycin response;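 active = mean luciferase reporter signal, scaled so untreated is 0 and the glycosylation-blocking control 100, at or above a set limit in every replicate; inconclusive = mean reaches the limit but not every replicate does; inactive = mean below the limit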;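 also: luciferase carries N-glycosylation sites so blocking glycosylation raises the light; 0% = median of neutral control wells and 100% = median of 100 nM tunicamycin wells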
MITF TRPM1 inh: inhibitors of MITF-driven TRPM1 promoter in melanoma cells; SK-MEL-5 TRPM1 promoter luciferase, 24 h; inhibition, % at 12.5 µM; 330,000 tested, 0.83% active;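 active = mean inhibition across replicates of 60% or more, whatever share of single replicates reaches that level; inconclusive = some that reach 60%, reason not given; inactive = mean inhibition across replicates below 60%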
Wnt act: activates Wnt/beta-catenin signaling in a reporter cell assay; activator, plate reader; activation, % at 9.35 µM; 300,000 tested, 1.2% active; in the data active = activation above about 30%, passing the limit was not always enough; inconclusive = no clear call, values can overlap the other calls;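 also: 0% = neutral control wells and 100% = positive control wells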
MITF TRPM1 HTS: increases MITF-driven TRPM1 promoter luciferase signal; activation, % at 12.5 µM; SK-MEL-5 TRPM1-promoter luciferase, 24 h; % of positive control, neutral wells = 0; 300,000 tested, 0.75% active; AID 588334;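 active = mean activation of at least 80% with every replicate also reaching 80%; inconclusive = mean reaches 80% but some replicate falls short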;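 also: 0% = neutral control wells and 100% = parthenolide positive control wells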
PfHsp90 yeast 2: inhibits growth of yeast expressing Plasmodium falciparum Hsp90. S. cerevisiae expressing PfHsp90, BacTiter-Glo ATP, 48 h; yeast lacking PDR1 and PDR3 efflux regulators. inhibition, % at 9.4 µM. 310,000 tested, 0.32% active. AID 504621;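 active = every replicate shows inhibition above about 80%, whatever the replicate mean, limit read from the data; inconclusive = mean inhibition reaches the set limit but some replicate falls short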;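 also: 0% = DMSO neutral controls and 100% = 20 µM radicicol positive controls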
NSD2 inh: blocks human histone methyltransferase NSD2; 310,000 tested, 0.54% active; AID 743445; NSD2 peptide methylation, AlphaScreen, 120 min; inhibition, % at 12.5 µM; O96028; in the data active = inhibition above about 50%
Target sequence (O96028 whole entry, looked up): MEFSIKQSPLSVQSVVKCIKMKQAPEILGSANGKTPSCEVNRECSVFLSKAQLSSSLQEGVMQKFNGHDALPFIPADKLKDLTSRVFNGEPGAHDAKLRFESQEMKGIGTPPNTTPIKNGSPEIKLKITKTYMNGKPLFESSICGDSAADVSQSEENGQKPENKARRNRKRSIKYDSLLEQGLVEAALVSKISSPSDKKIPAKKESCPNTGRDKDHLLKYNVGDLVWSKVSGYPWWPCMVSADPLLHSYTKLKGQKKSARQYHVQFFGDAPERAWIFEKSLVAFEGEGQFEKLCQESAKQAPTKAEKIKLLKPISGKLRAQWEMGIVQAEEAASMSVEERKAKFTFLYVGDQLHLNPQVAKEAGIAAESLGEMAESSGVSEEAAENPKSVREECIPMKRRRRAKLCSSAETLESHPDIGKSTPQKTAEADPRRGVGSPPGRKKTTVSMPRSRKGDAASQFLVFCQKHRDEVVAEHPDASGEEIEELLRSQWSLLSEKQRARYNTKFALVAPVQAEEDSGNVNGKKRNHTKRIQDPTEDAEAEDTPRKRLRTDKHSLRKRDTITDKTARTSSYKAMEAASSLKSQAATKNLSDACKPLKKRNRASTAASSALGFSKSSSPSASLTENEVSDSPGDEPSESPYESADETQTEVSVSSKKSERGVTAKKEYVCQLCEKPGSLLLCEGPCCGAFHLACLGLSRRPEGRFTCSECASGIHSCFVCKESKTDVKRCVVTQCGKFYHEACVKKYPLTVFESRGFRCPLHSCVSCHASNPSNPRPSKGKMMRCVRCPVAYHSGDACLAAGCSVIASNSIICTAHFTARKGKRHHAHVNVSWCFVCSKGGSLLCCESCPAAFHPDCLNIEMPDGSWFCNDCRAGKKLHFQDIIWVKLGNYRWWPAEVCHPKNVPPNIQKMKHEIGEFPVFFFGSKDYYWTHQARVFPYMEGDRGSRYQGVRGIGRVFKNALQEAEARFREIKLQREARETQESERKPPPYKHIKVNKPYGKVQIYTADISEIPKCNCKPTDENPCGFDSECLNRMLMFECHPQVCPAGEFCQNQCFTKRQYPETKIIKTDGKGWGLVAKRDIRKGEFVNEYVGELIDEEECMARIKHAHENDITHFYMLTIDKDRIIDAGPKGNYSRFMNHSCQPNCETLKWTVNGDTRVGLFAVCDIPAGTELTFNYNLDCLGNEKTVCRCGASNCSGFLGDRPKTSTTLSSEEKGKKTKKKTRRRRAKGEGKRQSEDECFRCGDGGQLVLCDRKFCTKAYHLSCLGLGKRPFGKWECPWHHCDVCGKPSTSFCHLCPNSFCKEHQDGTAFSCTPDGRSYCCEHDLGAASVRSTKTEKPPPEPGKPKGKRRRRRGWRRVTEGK
An asterisk follows results filed as active; ? = inconclusive; . = no result given; + = active, no number.

SMILES	N-glyco inh	MITF TRPM1 inh	Wnt act	MITF TRPM1 HTS	PfHsp90 yeast 2	NSD2 inh
Cc1ccc(NC(=O)CCC(=O)N2CCN(S(=O)(=O)c3ccc(C)cc3)CC2)cc1	-2.8	0.7	0.5	0.3	23.7	-0.2
O=C(CCC1CCCCC1)Nc1ccccc1O	-2.1	-98.0	25.0	94.9*	-18.9	-1.2
COc1ccc(N2CCN(C(=O)COC(=O)c3ccc(CSC)o3)CC2)cc1	-1.7	-1.1	2.2	2.4	2.0	-0.1
O=c1cc(-c2ccc(Cl)cc2)oc(=O)[nH]1	-0.2	7.7	1.8	-5.1	0.7	-1.9
CC/C(=N\Nc1nncc2ccccc12)c1ccc(F)cc1	-1.1	-84.5	19.7	88.4*	8.2	0.2
Cc1cccc(C)c1-n1nnnc1C1(C)CCC(=O)N1Cc1ccco1 (stereo unspecified)	.	.	-1.8	.	.	.
O=C(Cc1ccccc1)N/N=C/c1ccc(OC(=O)/C=C\c2ccco2)cc1	5.5	12.2	104.4*	-7.7	-19.1	-2.6
O=C(CCC(=O)OCC(=O)c1cccc([N+](=O)[O-])c1)Nc1cccc(Cl)c1Cl	0.6	14.5	40.1*	-7.1	50.9	.
COc1ccccc1C(=O)OCCc1ccccc1	-2.4	-138.2	-2.4	141.2*	-6.9	-1.6
Cc1nn2c(-c3ccncc3)nnc2c2ccccc12	1.5	-11.3	.	14.7	-58.8	0.1
COc1cccc(OC)c1C(=O)Oc1ccc2c(C)cc(=O)oc2c1	.	.	.	.	.	4.0
O=C(c1ccc(Cl)c(S(=O)(=O)N2CCCCC2)c1)N1CCN(Cc2ccccc2)CC1	28.7*	15.4	-3.3	-16.0	17.3	0.7
Cn1c(-c2ccccc2)cc(=O)cc1-c1ccccc1	-0.3	.	-4.4	.	.	0.0
N=c1c2c(-c3ccccc3)c(-c3ccccc3)n(Cc3ccco3)c2ncn1CCCn1ccnc1	2.1	88.2*	-6.8	-88.0	-23.5	15.2
Nc1c(Cl)cc(-c2csc(N3CCCC3c3nc4cc(Cl)c(N5CCCCC5)cc4n3CCCO)n2)cc1Cl (stereo unspecified)	-4.6	13.6	-8.7	-14.5	-22.9	.
NC(=O)c1c(NC(=O)c2ccccc2)sc2c1CCC2	-1.5	-23.3	65.0*	24.5	-1.3	-0.5
Cn1cc(S(=O)(=O)Nc2ccc(Oc3ccccc3)cc2)c(=O)n(C)c1=O	0.4	9.1	1.1	-2.7	4.5	-0.8
CC(=O)c1cccc(NC(=O)c2noc3c2CCc2ccccc2-3)c1	-4.1	-88.0	32.9*	?	-28.0	-5.9
c1cc(-c2cc3cc4c(cc3cn2)OCO4)cs1	-2.9	-72.1	49.7*	?	29.5	.
Cc1ccc(NC(=O)N2CCCC(C(=O)O)C2)cc1 (stereo unspecified)	0.5	-15.1	16.3	18.0	27.9	3.3
COC(=O)c1sc(S(=O)(=O)NC(Cc2ccccc2)C(=O)O)c(C(=O)OC)c1C (stereo unspecified)	0.6	0.6	-4.7	1.7	-5.5	-0.9
O=C(CCSc1nc(-c2ccccc2)c(-c2ccccc2)o1)N1CCCCC1	-4.8	.	-7.7	.	.	-0.5
Cc1ccc(S(=O)(=O)Nc2ccc(-c3nc4ccc(C)cc4s3)cc2)cc1	-0.1	-11.2	1.3	14.0	-21.8	-0.3
CC(=O)Nc1ccc(C=C(C#N)c2ccc(C)cc2)cc1	-2.9	.	47.3*	.	.	-0.7
O=C1CN(S(=O)(=O)c2cc(Br)ccc2Br)CCN1	5.3	.	-3.6	.	6.1	-3.1
SMILES	N-glyco inh	MITF TRPM1 inh	Wnt act	MITF TRPM1 HTS	PfHsp90 yeast 2	NSD2 inh
O=C(CNC(=O)c1ccco1)N=Nc1c(O)n(CCc2ccccc2)c2ccccc12	34.0*	.	-9.6	-42.8	-26.8	5.0
CCc1cc2c(nc1CC)CCCN2S(=O)(=O)c1ccc(OC)cc1	.	.	-14.5	.	.	.
OCCNc1ncnc2c1c(-c1ccccc1)c(-c1ccccc1)n2Cc1ccco1	-0.8	9.6	22.9	-8.0	-25.4	5.1
O=C(CNS(=O)(=O)c1cc2ccccc2s1)N1CCN(c2ccccn2)CC1	.	.	.	.	.	-4.9
Cc1ccc(NC(=O)c2sccc2C)nc1	-10.7	-19.5	51.9*	23.4	9.3	-2.1
O=C(Nc1ccc(C(=O)c2ccccc2)cc1)c1ccccc1	-4.1	-133.8	50.5*	126.9*	39.1	0.7
Clc1ccc(-n2nnc(-c3cccnc3Cl)n2)cc1Cl	-8.1	-83.8	29.7	94.6*	.	.
CC(C)(c1ccccc1)c1ccc(OCc2ccc(C(=O)O)o2)cc1	0.6	-84.7	38.2*	88.0*	-7.9	.
Cc1ccc(OC(=O)c2cccc(S(=O)(=O)N(C)C)c2)c(-n2nc3ccccc3n2)c1	-2.4	-38.5	-3.7	30.1	-5.9	35.8
Clc1ccc(-c2cn3c(n2)CCC3)cc1	-1.3	-89.8	.	92.5*	-1.3	.
CCCCCc1ccc(OCCC[n+]2ccccc2)c(CCCCC)c1	21.1	104.9*	-11.7	-100.2	-24.4	.
CCc1cc2c(nc1CC)CCCN2Cc1ccc(Br)cc1	.	.	-0.7	.	.	.
CN(CC(=O)Nc1ccc(Cl)c(Cl)c1)C(=O)C1CCCC1	-0.2	1.2	-3.8	0.0	10.3	-1.9
Cc1cc(Br)cc(Cl)c1OCC(=O)N1CCN(C(=O)c2ccco2)CC1	1.0	4.5	59.1*	-3.3	-26.7	-0.4
CCCC(C)C(=O)NC1CCCCN(C)C1=O (stereo unspecified)	.	.	-1.1	.	.	.
COC(=O)C12OCC34C(CC5C(C)=C(O)C(=O)CC5(C)C3C(O)C1O)OC(=O)C(OC(=O)C=C(C)C)C24 (stereo unspecified)	-18.3	72.5*	-9.7	.	-55.5	-1.9
O=C(Nc1ccc2nc(C3CC3)n(Cc3ccccc3)c(=O)c2c1)C1CC1	-3.0	-120.3	23.9	114.9*	-24.7	-1.2
COC(=O)[C@]12C[C@H](CC(=O)N3CCN(C(=O)C4CC4)CC3)C(=O)N(CCC3=CCCCC3)C1=C[C@H](C(C)(C)C)O[C@@H]2C	.	.	-2.2	.	.	.
c1ccc2oc(SCc3cn4ccsc4n3)nc2c1	-4.1	-50.1	66.4*	49.6	2.4	-63.4
COc1cc(C(=O)Nc2cccc(-c3nc4cc(C)ccc4o3)c2)cc(OC)c1OC	2.4	-23.0	8.3	24.1	9.6	38.2
O=C(NCCc1ccc(F)cc1)NC12CC3CC(CC(C3)C1)C2	-6.5	-57.2	52.1*	58.3	-21.1	-0.7
CC1CCC(NC(=O)c2nn(C)c(=O)c3ccccc23)CC1 (stereo unspecified)	6.7	.	-0.2	.	.	5.2
COc1ccc(C2N(Cc3ccccc3)CCN2Cc2ccccc2)cc1[N+](=O)[O-]	0.2	-0.4	-0.3	3.5	-1.1	2.5
FC(F)(F)c1nc(-c2cccnc2)ncc1-c1nnnn1-c1ccccc1	0.0	-6.0	-7.9	.	.	-1.0
O=c1cc(-c2ccccc2)cc(-c2ccccc2)n1O	-2.9	14.9	3.1	-14.4	+	.
Cc1ccc(NC(=O)CCC(=O)NNC(=O)COc2ccccc2)c(C)c1	3.6	-10.6	-1.2	9.2	6.5	.
COC(=O)c1ccccc1NC(=O)Nc1ccc(C(=O)N2CCCC2)cc1	-0.9	5.7	-2.6	.	-18.3	0.9
